Legend:
Test in all cases: PBM binding z-score (relative to random genomic background probes); higher = stronger binding; sequences stand for … in GC…GCGATTGACAGCGTAGAATGAAGG
[1] = test system: FXR:RXRa (NR concentration 270 nM, RXRa partner concentration 90 nM)
Outline: (§1)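 For binding z-scores, the reference was random background probes on custom Agilent 4×180K protein-binding microarrays. These arrays were incubated 1 h with ligand-free nuclear receptor dimers in PBS pH 7.4, 2% milk, 0.02% Triton X-100, 1 mM DTT, 0.2 mg/mL BSA and 0.4 mg/ml salmon testes DNA. Fluorescence was scanned after antibody detection of each partner (one per run) and regression-normalized.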

[2] = test system: LXRa:RXRa (NR concentration 270 nM, RXRa partner concentration 90 nM)
Outline: as §1

[3] = test system: LXRa homodimer (NR concentration 270 nM)
Outline: as §1

[4] = test system: LXRb:RXRa (NR concentration 270 nM, RXRa partner concentration 90 nM)
Outline: as §1

[5] = test system: LXRb homodimer (NR concentration 270 nM)
Outline: as §1

[6] = test system: PPARa:RXRa (NR concentration 270 nM, RXRa partner concentration 90 nM)
Outline: as §1

[7] = test system: PPARg:RXRa (NR concentration 180 nM, RXRa partner concentration 90 nM)
Outline: as §1

[8] = test system: PPARg:RXRa 270nM:90nM, anti-RXR (NR concentration 270 nM, RXRa partner concentration 90 nM)
Outline: as §1

[9] = test system: PPARg:RXRa 30nM:10nM, anti-RXR (NR concentration 30 nM, RXRa partner concentration 10 nM)
Outline: as §1

[10] = test system: PPARg:RXRa 90nM:30nM, anti-RXR (NR concentration 90 nM, RXRa partner concentration 30 nM)
Outline: as §1

Sequence | PBM binding z-score [1] | PBM binding z-score [2] | PBM binding z-score [3] | PBM binding z-score [4] | PBM binding z-score [5] | PBM binding z-score [6] | PBM binding z-score [7] | PBM binding z-score [8] | PBM binding z-score [9] | PBM binding z-score [10]
GCTATTAGATGAAAGGGCAACCGAATGATTCTCG | -0.0836 | 0.345 | 0.21 | 0.469 | -0.27 | 2.46 | 3.72 | 5.46 | 4.56 | 5.76
TCAGACAGGTGAAGGTAAATCAGGTACGCAGTCG | 1.69 | 1.37 | 0.109 | 1.11 | 0.081 | 1.6 | 0.829 | 2.39 | 4.45 | 3.31
ACTAGCAGGCCACGTTTGGGTCACTCAAACAAAG | 0.331 | 0.116 | -0.479 | 0.601 | -0.41 | 1.42 | 0.444 | 0.355 | -0.448 | -0.155
TAGCCTAGGTCAGATCGGGCCAGCATACGCTATA | 2.37 | 0.982 | -0.589 | 0.386 | -0.807 | 1.52 | 0.739 | 0.901 | -0.0521 | 0.135
AGTCAAAGTTCACTAGGTAACGTTAGATTCAGCT | 5.17 | 5.24 | 3.17 | 2.95 | 1.04 | 4.7 | 7.15 | 6.57 | 3.45 | 6.1
ATATGTAGGTTCAGGGTCATTCAGGTTGGTTCGC | 4.82 | 4.56 | 2.81 | 4.44 | 1.46 | 5.2 | 7.3 | 7.14 | 6 | 7.46
ATAGAAAGGTCGACGAGGTGAGTATACACCGTTT | 4.55 | 2.95 | 0.22 | 2.52 | 0.294 | 4.18 | 2.91 | 2.81 | 1.55 | 2.17
ACTTACGGGTCAACGAGGATATAGCACGCGTATA | 6.53 | 4.05 | 0.457 | 3.61 | 0.828 | 5.43 | 5 | 5.19 | 2.12 | 3.85
ATATGTAGATTAGCTGGGGTCATTCAGACTAGGC | 3.43 | 3.51 | 1.55 | 4.27 | 1.51 | 4.33 | 1.45 | 2.53 | 0.88 | 1.9
AGTCAAAGTTCAGTACGAGGTAACGTAAAGCACG | 3.32 | 3.34 | 1.28 | 1.83 | 0.584 | 2.76 | 3.76 | 4.15 | 1.8 | 2.93
TCTTGTAGATCAAGTAGGTTAAGAAAGCCTGAGT | 0.567 | 0.521 | 0.138 | 0.441 | -0.306 | 1.17 | -0.25 | 1.46 | 2.57 | 2.04
ACAACGAGGGCAATGAGTTGATAGCACGGGTGGC | 0.234 | 0.0424 | -0.326 | -0.109 | -0.343 | 0.835 | 1.33 | 0.403 | -0.00945 | 0.211
CCGACTGGGGCAGACAGGTTACCATACCATCCGG | -0.305 | -0.476 | -0.144 | -0.341 | -0.833 | 0.114 | 0.832 | 0.0365 | -0.675 | -0.262
CATACAGGGTCAGCTAGGCCAGAGTAGGGACGGC | 4.68 | 2.84 | -0.378 | 2.27 | 0.142 | 4.64 | 3.58 | 3.06 | 0.957 | 2.2
ATACCAAGGTGATAGTGAGGTCGTTGATACTAAC | 1.53 | 1.39 | 0.943 | 1.4 | 0.0823 | 1.81 | 0.759 | 0.98 | 0.458 | 0.738
ATCTCTAGGTAACCAAGTTCACTGAATGCCGAAC | 0.969 | 1.87 | 2 | 1.58 | 1.09 | 2.25 | 1.1 | 1.54 | 0.634 | 1.2
CGTCCAAGGTCAGCAGGTCAGTTAAAGCGACGTG | 6.18 | 4.17 | 0.53 | 3.54 | -0.0511 | 4.97 | 4.14 | 4.73 | 1.44 | 3.28
TCTGCTAGGTCAACGATGGTCAACTAATCTGCTA | 3.62 | 3.21 | 0.113 | 2.15 | 0.0398 | 3.3 | 2.54 | 3.18 | 1.79 | 2.6
CGTCCAAGGTCAGAGCGGTCAGTGAATGCCGAGT | 4.97 | 4.15 | 1.27 | 2.69 | -0.231 | 3.86 | 1.33 | 2.69 | 0.148 | 1.42
ATTGAAAGGTCGAAGGTGAGTATACCCACCCGAA | 4.77 | 3.47 | 0.632 | 2.97 | 0.961 | 4.74 | 5.11 | 5.53 | 2.82 | 5.09
TCTAGTTGGTCACGGAGGCCACACACGACGGGTA | 0.758 | 0.488 | -0.0408 | -0.0226 | -0.0385 | 1.02 | 1.19 | 1.94 | 3.1 | 2.46
CCTACTGGGCCAACGGTCATTGATTCCAATGCTC | 0.0438 | -0.079 | 0.674 | -0.198 | -0.607 | 2.53 | 5.23 | 6.24 | 4.4 | 5.61
TCTCGGAAGACACGAAAGGTCAGAGCTCGACATC | 2.36 | 3.38 | 1.85 | 3.1 | 0.242 | 3.61 | 0.772 | 2.46 | 3.29 | 2.35
CAAACTATGTCAAAGGTCAAAGTCGAGCCAACCA | 6.52 | 6.3 | 5.11 | 5.79 | 2.93 | 7.19 | 11.9 | 10.2 | 10.4 | 11.8
